# Reference: PubChem BioAssay AID1725 (National Center for Advancing Translational Sciences (NCATS), 2009)
# This is one part of the list. Records with an inconclusive call do not appear. Unmarked numbers belong to inactive results. Active and inactive are the calls of the source. Calls come from the whole dose curve; as a rule, active = well fitted inhibition curve with a large enough effect; inconclusive = small, poorly fitted or top-dose-only effect, or effect the other way; inactive = no such curve, though single readings can be large or run the other way.
# Assay: Confirmation Concentration-Response Assay for Inhibitors of the ERK Signaling Pathway using a Homogeneous Screening Assay; Stimulation with EGF
# Conditions: HEK293 EGF-stimulated ERK phosphorylation, AlphaScreen; series mostly up to 57.5 µM; activity change, negative = inhibition: at the top concentration
# From the text: qHTS Assay for Inhibitors of the ERK Signaling Pathway using a Homogeneous Screening Assay
# NIH Chemical Genomics Center [NCGC]
# NIH Molecular Libraries Screening Centers Network [MLSCN]
# Assay Submitter (PI): Dr. Wei Zheng, NCGC/NIH
# The Ras/extracellular-signal-regulated kinase (ERK) mitogen activated protein (MAP) kinase signaling pathway (ERK1/2 cascade) plays is a key role in transmitting signals from the cell surface to the nucleus (Nishida and Gotoh 1993; Chang and Karin, 2001). The cascade is initiated by the small G-protein Ras, which recruits Raf […], where activation occurs. Alternatively, this pathway can be activated by elevating intracellular cAMP.
# Activation of the ERK pathway is essential in increased cell division and cell survival. Sustained and constitutive activation of the ERK pathway, however, has been linked to uncontrolled cell proliferation, increased cell survival, and tumor progression. Thus, the ERK has been as an attractive target for cancer chemotherapy in the past few years (Sebolt-Leopold and Herrera, 2004). Given its physiological and pathological importance, assessment of ERK phosphorylation has been broadly performed in both basic research and drug discovery. Most assays for the measurement of ERK phosphorylation use the antibody-based detection methods, such as western blot and ELISA. These assays require multiple reagent additions with cell wash steps and are not suitable for high-throughput screening.
# The current cell-based ERK phosphorylation assay was performed using AlphaScreen platform. AlphaScreen is a two bead-based proximity-dependent chemical energy transfer luminescent assay platform. […]
# HEK293 cells stably expressing type-1 vasopressin receptor (V1b) were maintained in DMEM medium (Invitrogen, Carlsbad, CA) at 37C under a humidified atmosphere containing 5% CO2 and 95% air. […] The ERK phosphorylation in cells was determined using an AlphaScreen assay kit provided by PerkinElmer. […] AC50 values were determined from concentration-response data modeled with the standard Hill equation. […]
Structure (SMILES),"activity change, negative = inhibition [%]",Potency
CCCNc1ncnc2sc(C)c(C)c12,-8.99,
CN(C)c1cc2c(Nc3ccc4c(cnn4Cc4ccccc4)c3)ncnc2cn1,,2.82 µM (active)
CN(C)c1ccc(Nc2c3c4c(cccc4n(C)c2=O)C(=O)c2ccccc2-3)cc1,,11.2 µM (active)
